The text below walks through data of PubChem BioAssay (NCATS).

Molecules are shown by their SMILES. Records with an inconclusive call do not appear. Calls of active or inactive are those of the source. Unless noted, how the calls were made is not given here.

In assay [1] the target is Peroxisome proliferator-activated receptor gamma (Homo sapiens) (UniProt P37231). The assay can be described thus: qHTS assay for small molecule agonists of peroxisome proliferator-activated receptor gamma signaling (AID 588536; active means well fitted curve in the direction sought with a large enough effect in the signal ratio, with a control signal flat, not every such curve was filed as active; the % refers to the signal ratio;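 further: 0% = DMSO basal wells and 100% = rosiglitazone at 2 µM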). In outline:
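Ratiometric blue/green fluorescence (405 nm excitation; 460 and 530 nm emission) from CCF4-loaded HEK293 reporter cells serves as signal. Exposure to test compounds lasts 16 h at 37 C in medium containing 1% charcoal/dextran-treated serum.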

The target is the same in assay [2]. In words: qHTS assay for small molecule antagonists of peroxisome proliferator-activated receptor gamma signaling (AID 588537; active means well fitted inhibition curve with a large enough effect in the signal ratio, with a control signal flat, not every such curve was filed as active; the % refers to the signal ratio;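 further: reporter cells co-stimulated with 50 nM rosiglitazone agonist during compound treatment; % of control where 0% means no effect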). In outline:
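PPAR-gamma-UAS-bla HEK293 cells (3000/well, 1% charcoal/dextran-stripped FBS) were preincubated 6-6.5 h at 37 C, given titrated compounds, then stimulated with 50 nM rosiglitazone for 16 h. Beta-lactamase activity was read with CCF4 dye; IC50 came from Hill fits.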

A short description of assay [3]: qHTS assay for small molecule agonists of retinoid X receptor alpha signaling (AID 588544). As to conditions: HEK293T RXRa-UAS-bla, beta-lactamase reporter, 18 h; 530 nm emission.
Assay [4] can be described thus: qHTS assay for small molecule agonists of the antioxidant response element (ARE) signaling pathway (AID 651741; active means well fitted activation curve with a large enough effect in the signal ratio; the % refers to the signal ratio; further: potency means the concentration at half of the fitted maximal effect; on activation: % of control where 0% means no effect). In outline: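 ARE-bla HepG2 cells (beta-lactamase reporter under ARE control) were plated at 2,000 cells/well, preincubated 5 h at 37 C/5% CO2, then treated with DMSO-dissolved compounds for 16 h at 37 C; LiveBLAzer B/G FRET substrate added, fluorescence read after 2 h at room temperature.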

In assay [5] the target is Nuclear receptor subfamily 1 group I member 2 (Rattus norvegicus) (UniProt Q9R1A7). The assay can be described thus: qHTS assay for small molecule activators of the rat pregnane X receptor (rPXR) signaling pathway (AID 651751). Further: 0% is about no effect. Particulars: rPXR reporter cells, luciferase (One-Glo), 24 h.
In assay [6] the target is Glucocorticoid receptor (Homo sapiens) (UniProt P04150). In words: qHTS assay for small molecule antagonists of glucocorticoid receptor signaling (AID 588533; active means well fitted inhibition curve with a large enough effect in the signal ratio, with a control signal flat, not every such curve was filed as active; the % refers to the signal ratio;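 further: cells stimulated with 2 nM dexamethasone as agonist; on the % scale 0 is the no-effect control and ±100 the full control effect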). In outline: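 Antagonist-mode qHTS: compound titrations added to GRE-bla HeLa cells, then dexamethasone 2 nM final; 18 h, 37 C. CCF4 FRET fluorescence normalized to dexamethasone and DMSO; IC50 from Hill fit.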
Assay [7] deals with Peroxisome proliferator-activated receptor delta (Homo sapiens) (UniProt Q03181). The assay can be described thus: qHTS assay for small molecule antagonists of peroxisome proliferator-activated receptor delta signaling (AID 588535; active means well fitted inhibition curve with a large enough effect in the signal ratio, with a control signal flat, not every such curve was filed as active; the % refers to the signal ratio). The method in brief:
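GeneBLAzer PPAR-delta-UAS-bla HEK293T cells in medium with 2% charcoal/dextran FBS were preincubated 5 hrs at 37 C, then given compounds, incubated 18 hrs at 37 C, and read by CCF4 beta-lactamase fluorescence; IC50 from Hill fits.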

Assay [8] can be described thus: qHTS assay for small molecule activators of the human pregnane X receptor (PXR) signaling pathway (AID 720659). Further: 0% is about no effect.

Chain of Peroxisome proliferator-activated receptor delta (Homo sapiens) (Q03181 whole entry, looked up): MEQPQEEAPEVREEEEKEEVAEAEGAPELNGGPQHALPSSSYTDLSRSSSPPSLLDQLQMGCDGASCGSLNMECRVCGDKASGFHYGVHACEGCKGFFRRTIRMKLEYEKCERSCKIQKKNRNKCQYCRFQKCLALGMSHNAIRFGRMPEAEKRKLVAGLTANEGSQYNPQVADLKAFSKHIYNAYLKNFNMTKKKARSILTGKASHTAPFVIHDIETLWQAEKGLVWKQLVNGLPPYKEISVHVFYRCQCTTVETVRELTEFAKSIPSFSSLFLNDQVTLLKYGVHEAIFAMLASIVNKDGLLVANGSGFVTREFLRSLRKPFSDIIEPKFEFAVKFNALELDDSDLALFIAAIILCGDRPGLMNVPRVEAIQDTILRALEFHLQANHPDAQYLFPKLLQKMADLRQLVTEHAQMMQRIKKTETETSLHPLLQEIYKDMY
Chain of Glucocorticoid receptor (Homo sapiens) (P04150 whole entry, looked up): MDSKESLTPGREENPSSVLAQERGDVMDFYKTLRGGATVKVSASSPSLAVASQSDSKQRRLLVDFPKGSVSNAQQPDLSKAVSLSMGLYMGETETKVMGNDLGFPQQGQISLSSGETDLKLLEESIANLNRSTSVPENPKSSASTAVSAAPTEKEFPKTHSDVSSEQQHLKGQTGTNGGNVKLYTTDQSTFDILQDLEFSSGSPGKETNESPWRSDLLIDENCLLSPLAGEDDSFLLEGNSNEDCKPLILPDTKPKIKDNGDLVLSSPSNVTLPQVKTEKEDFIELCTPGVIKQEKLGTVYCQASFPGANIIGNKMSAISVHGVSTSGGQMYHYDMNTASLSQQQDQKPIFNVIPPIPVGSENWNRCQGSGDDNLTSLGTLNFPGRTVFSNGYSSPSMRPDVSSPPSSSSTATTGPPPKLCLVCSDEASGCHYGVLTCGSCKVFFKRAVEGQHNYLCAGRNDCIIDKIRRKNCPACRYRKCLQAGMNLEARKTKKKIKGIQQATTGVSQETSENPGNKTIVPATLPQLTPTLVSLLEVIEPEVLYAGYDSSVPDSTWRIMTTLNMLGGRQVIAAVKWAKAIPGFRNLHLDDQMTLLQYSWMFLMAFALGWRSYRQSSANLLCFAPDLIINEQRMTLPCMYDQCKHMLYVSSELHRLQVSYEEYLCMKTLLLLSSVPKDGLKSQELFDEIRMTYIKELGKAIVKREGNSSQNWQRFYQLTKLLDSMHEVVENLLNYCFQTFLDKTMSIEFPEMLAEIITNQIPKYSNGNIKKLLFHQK
Chain of Nuclear receptor subfamily 1 group I member 2 (Rattus norvegicus) (Q9R1A7 whole entry, looked up): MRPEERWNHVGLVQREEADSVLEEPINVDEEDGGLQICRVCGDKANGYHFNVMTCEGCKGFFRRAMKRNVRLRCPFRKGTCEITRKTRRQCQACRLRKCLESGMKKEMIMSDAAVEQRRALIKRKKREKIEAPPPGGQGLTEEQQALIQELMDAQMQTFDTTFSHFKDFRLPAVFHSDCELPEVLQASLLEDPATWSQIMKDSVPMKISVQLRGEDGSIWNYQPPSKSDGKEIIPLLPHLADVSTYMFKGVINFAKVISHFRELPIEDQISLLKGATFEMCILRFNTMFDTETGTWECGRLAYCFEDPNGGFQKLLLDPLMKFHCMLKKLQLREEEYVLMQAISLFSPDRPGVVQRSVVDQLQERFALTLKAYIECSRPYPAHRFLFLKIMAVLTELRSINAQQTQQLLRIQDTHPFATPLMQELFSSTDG
Chain of Peroxisome proliferator-activated receptor gamma (Homo sapiens) (P37231 whole entry, looked up): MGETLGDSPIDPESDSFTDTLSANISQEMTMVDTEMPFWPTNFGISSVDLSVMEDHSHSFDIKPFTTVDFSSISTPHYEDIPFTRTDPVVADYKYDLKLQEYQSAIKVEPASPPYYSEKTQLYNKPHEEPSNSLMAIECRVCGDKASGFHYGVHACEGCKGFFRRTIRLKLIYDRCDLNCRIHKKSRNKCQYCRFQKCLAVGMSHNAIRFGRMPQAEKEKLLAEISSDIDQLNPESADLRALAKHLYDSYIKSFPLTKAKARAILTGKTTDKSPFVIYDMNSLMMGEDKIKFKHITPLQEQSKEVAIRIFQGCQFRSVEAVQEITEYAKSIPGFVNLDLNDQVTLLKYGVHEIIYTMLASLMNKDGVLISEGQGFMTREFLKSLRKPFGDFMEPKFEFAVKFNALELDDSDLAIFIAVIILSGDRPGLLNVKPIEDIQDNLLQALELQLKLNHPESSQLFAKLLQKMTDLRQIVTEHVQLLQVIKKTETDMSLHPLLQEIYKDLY

Turning to `CCC(C)(c1ccc(O)cc1)c1ccc(O)cc1`, the Potency entry in assay [1] and in assay [2] was “inactive” in each case. Further, the max response in assay [3] is 3.09%; in assay [5], -0.68% (inactive). In addition, the Potency in assay [4] is 54.5 µM (active).

As for `O=C(O)c1c(Cl)ccc2cc(Cl)cnc12`, the Potency entry in assay [6], in assay [7], in assay [1] and in assay [2] was “inactive” each time. Also, the max response in assay [5] was -2.15% (inactive). Besides, the compound was called inactive in assay [8].

Consider `CCC(CC)Nc1c([N+](=O)[O-])cc(C)c(C)c1[N+](=O)[O-]`, for which the Potency entry in assay [6], in assay [7], in assay [1] and in assay [2] was “inactive” throughout. In addition, in assay [3], the max response was 4.16%.

For the compound `COC(=O)C(C)Oc1ccc(Oc2ccc(Cl)cc2Cl)cc1` (stereo not given), the max response is 20.2% in assay [3] and -0.585% (inactive) in assay [5]. In addition, the compound was called inactive in assay [8].

Consider `CC(C)COP(=O)(OCC(C)C)OCC(C)C`, for which the Potency entry in assay [7], in assay [1] and in assay [2] was “inactive” throughout. The max response is -15.8% in assay [3] and -5.22% (inactive) in assay [5]. In addition, in assay [8], the compound was classed as inactive.

For the compound `CCC(C)c1ccc(O)cc1` (stereo not given), the max response was -6.05% in assay [3] and -4.44% (inactive) in assay [5]. The outcome in assay [8] was inactive.

With `CCC[CH2][Sn]([CH2]CCC)([CH2]CCC)[CH2]CCC`, the Potency result in assay [2] and in assay [4] was “inactive” in each case. Besides, in assay [5], the max response is 8.28% (inactive). Further, the result in assay [8] was inactive.

Turning to `CC1(C(=O)Nc2ccc(O)c(Cl)c2Cl)CCCCC1`, the Potency entry in assay [7] and in assay [1] was “inactive” each time. In addition, the max response was -10.8% in assay [3] and 1.26% (inactive) in assay [5].

As for `CC1COC(Cn2cncn2)(c2ccc(Oc3ccc(Cl)cc3)cc2Cl)O1` (stereo not given), in assay [4], the Potency was 15.4 µM (active). Moreover, the max response in assay [5] was -12.8% (inactive). The outcome in assay [8] was inactive.

As to `COC[C@H](C)N(C(=O)CCl)c1c(C)csc1C`, the Potency result in assay [7] and in assay [1] was “inactive” each time. Besides, the Potency in assay [4] was 19.3 µM (active). Further, in assay [5], the max response was 0.618% (inactive).

As for `CNc1cnn(-c2cccc(C(F)(F)F)c2)c(=O)c1Cl`, the Potency result in assay [7] is “inactive”.

Regarding `CCCSP(=O)(OCC)Oc1ccc(Br)cc1Cl` (stereo not given), the Potency entry in assay [7] and in assay [1] was “inactive” each time. In addition, the max response in assay [5] was 7.3% (inactive). The result in assay [8] was inactive.

Take `O=C/C(Cl)=C(/Cl)C(=O)O`: in assay [5], the max response is -11.2% (inactive). For the same compound, in assay [8], the call was inactive.

`Nc1nc(N)nc(N)n1`: the Potency result in assay [7], in assay [1] and in assay [2] was “inactive” in each case. Also, the values for the max response in assay [3] and in assay [5] were -6.58% and -3.43% (inactive), respectively. In assay [8], the result was inactive.

Consider `COCC(=O)N(c1c(C)cccc1C)N1CCOC1=O`, for which the Potency entry in assay [7] and in assay [4] was “inactive” each time. Besides, the max response in assay [3] was -6.63%; in assay [5] it was 3.21% (inactive). Also, the outcome in assay [8] was inactive.

Turning to `COc1cccc(C(=O)NN(C(=O)c2cc(C)cc(C)c2)C(C)(C)C)c1C`, the Potency result in assay [7], in assay [1] and in assay [2] was “inactive” throughout. Besides, the max response in assay [3] was -2.17%.

On to `CC(O)CN(CC(C)O)CC(C)O` (stereo not given), for which, in assay [7], the Potency entry was “inactive”. In addition, in assay [4], the Potency is 54.5 µM (active). Further, the max response in assay [5] was -0.821% (inactive). In assay [8], the compound was classed as inactive.

With `Cc1cc(C2CC2)nc(Nc2ccccc2)n1`, the Potency result in assay [7], in assay [1] and in assay [2] was “inactive” in each case. The max response in assay [3] stood at 7.71%. For the same compound, the Potency in assay [4] is 54.5 µM (active).

For the compound `O=C(Nc1ccccc1)Nc1cnns1`, the Potency entry in assay [6] and in assay [7] was “inactive” throughout.

With `COC(=O)c1ccccc1S(=O)(=O)NC(=O)Nc1nc(C)nc(OC)n1`, the Potency entry in assay [7] is “inactive”. Besides, the max response in assay [5] is -8.23% (inactive).

For `CN/C(=N/[N+](=O)[O-])NCC1CCOC1` (stereo not given), the Potency result in assay [7] and in assay [4] was “inactive” each time. Besides, the max response in assay [3] is -9.02%.

For `CN1COCN(Cc2cnc(Cl)s2)/C1=N\[N+](=O)[O-]`, the Potency result in assay [6], in assay [7], in assay [1] and in assay [2] was “inactive” in each case. The max response in assay [5] is -0.267% (inactive). Further, in assay [8], the call was inactive.

`CCOP(=S)(OCC)SCn1nnc2ccccc2c1=O`: the Potency result in assay [1] is “inactive”. The Potency in assay [4] is 54.5 µM (active).

As for `CC(C)N(C(=O)SCC(Cl)=C(Cl)Cl)C(C)C`, the Potency result in assay [6] is “inactive”.

Turning to `CCC(C)c1cc([N+](=O)[O-])cc([N+](=O)[O-])c1O` (stereo not given), the Potency result in assay [1] is “inactive”. In assay [4], the Potency was 2.73 µM (active).

As to `O=C(O)[C@@H]1[C@H](C(=O)O)[C@@]2(Cl)C(Cl)=C(Cl)[C@]1(Cl)C2(Cl)Cl`, the Potency entry in assay [6], in assay [7] and in assay [4] was “inactive” throughout. Moreover, the values for the max response in assay [3] and in assay [5] were -1.73% and 4.23% (inactive), respectively.

In the case of `CSC1=N[C@@](C)(c2ccccc2)C(=O)N1Nc1ccccc1`, in assay [3], the max response was determined as 25.5%. Moreover, the Potency in assay [4] was 6.86 µM (active).

Take `C1CC[CH]([Sn]([CH]2CCCCC2)[CH]2CCCCC2)CC1`: the Potency result in assay [6] was “inactive”. Moreover, the Potency in assay [4] was 19.3 µM (active). Besides, the call in assay [8] was inactive.

`O=P(Oc1ccccc1)(Oc1ccccc1)Oc1ccccc1`: the Potency entry in assay [6], in assay [7] and in assay [1] was “inactive” in each case.
